# Source: PubChem BioAssay (National Center for Advancing Translational Sciences (NCATS))
# Pf growth 48h – Primary qHTS for delayed death inhibitors of the malarial parasite plastid, 48 hour incubation; P. falciparum luciferase growth in erythrocytes, 48 h; Potency, µM (doses to about 28.7 µM), inactives show at the highest dose activity change, negative = inhibition, most hits filed as inhibitors; 5.9% of 310,000 active; AID 504832, 2011; also: potency is read from the fitted curve at half-maximal effect; % is scaled to controls: 0 for no effect and ±100 for the full control effect
#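 Erythrocytes infected with P. falciparum carrying an integrated firefly luciferase reporter (2% hematocrit, 0.1% parasitemia final) were exposed to compounds in RPMI 1640 with 0.5% Albumax at 37 C, 5% CO2. Growth inhibition was scored as reduced luminescence.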
# LmPK inhibitor – qHTS Assay for Inhibitors of Leishmania Mexicana Pyruvate Kinase (LmPK); Q27686; purified LmPK, Kinase-Glo ATP luminescence, 1 h; Potency, µM (doses to about 57.5 µM), for the others: top-dose activity change, negative = inhibition, hits mostly inhibitors; 0.37% of 290,000 active; also: potency is read from the fitted curve at half-maximal effect; % is scaled to controls: 0 for no effect and ±100 for the full control effect
# Target sequence (Q27686 whole entry, looked up): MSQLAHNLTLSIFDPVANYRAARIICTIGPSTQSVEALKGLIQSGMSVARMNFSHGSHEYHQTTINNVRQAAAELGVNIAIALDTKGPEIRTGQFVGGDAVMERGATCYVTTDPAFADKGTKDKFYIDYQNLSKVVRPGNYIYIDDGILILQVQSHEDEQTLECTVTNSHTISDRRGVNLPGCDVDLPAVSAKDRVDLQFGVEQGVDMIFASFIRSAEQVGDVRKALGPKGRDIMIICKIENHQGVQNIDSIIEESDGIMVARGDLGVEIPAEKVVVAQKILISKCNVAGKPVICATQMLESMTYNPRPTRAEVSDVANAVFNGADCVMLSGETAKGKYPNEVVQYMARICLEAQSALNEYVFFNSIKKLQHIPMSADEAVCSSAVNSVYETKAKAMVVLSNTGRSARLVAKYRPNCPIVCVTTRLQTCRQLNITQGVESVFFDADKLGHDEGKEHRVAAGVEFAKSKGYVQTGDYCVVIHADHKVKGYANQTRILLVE
#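 0.1 nM LmPK, 0.5 mM PEP, 0.1 mM ADP; 50 mM imidazole pH 7.2, 7 mM MgCl2, 50 mM KCl; 1 h RT. Kinase-Glo luminescence readout, normalized to no-enzyme (full inhibition) and uninhibited wells.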
# CHX counter – Cycloheximide Counterscreen for Small Molecule Inhibitors of Shiga Toxin | max response, % | 12% of 300,000 active | cell reporter, cycloheximide protein synthesis inhibition counterscreen | AID 2314, 2010; in the data active = max response mostly above about 13%, no sharp cut-off; inactive = mostly below about 14%; also: read at 38.3 µM for the half of the compounds with a filed dose; 0% is about no effect
# Pf growth 96h – Primary qHTS for delayed death inhibitors of the malarial parasite plastid, 96 hour incubation; 6.9% of 320,000 active; P. falciparum luciferase reporter growth, 96 h; Potency, µM (series often up to 28.7 µM), for inactives: top-dose activity change, negative = inhibition, hits mostly inhibitors; AID 504834, 2011; also: potency is read from the fitted curve at half-maximal effect; % is scaled to controls: 0 for no effect and ±100 for the full control effect
#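 P. falciparum expressing integrated firefly luciferase grown in erythrocytes (2% hematocrit, 0.05% parasitemia final) with compounds for 96 hours at 37 C, 5% CO2. Growth inhibition read as loss of luminescence after adding luciferase detection reagent.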
# Shiga toxin inh – A qHTS for Small Molecule Inhibitors of Shiga Toxin | Vero cells, Shiga toxin protein synthesis inhibition reporter | inhibition, % at 38.7 µM | 9.2% of 290,000 active; in the data active = inhibition mostly above about 28%, no sharp cut-off; inactive = mostly below about 43%; also: 0% is about no effect
# An asterisk follows results filed as active; ? = inconclusive; . = not tested or not shown; ! = a repeat was not active; [ ] = another dose, or the depositor's remark. A selection: hits, their analogues and other compounds. The true share with any hit is near 22%. Unless noted, calls follow the shape of the dose curve; as a rule, active = well fitted inhibition curve with a large enough effect; inconclusive = small, poorly fitted or top-dose-only effect, or another doubt; inactive = no such curve, though single readings can be large or run the other way.
SMILES,Pf growth 48h,LmPK inhibitor,CHX counter,Pf growth 96h,Shiga toxin inh
COc1cc(OC)cc(N(C(=O)c2snc(C(N)=O)c2N)C(C(=O)NCC2CCCO2)c2ccc(C)o2)c1 (centres undefined),4.7µM*,-4%,-2,36%,3
Cc1ccc2[nH]c3c(N4CCCCCC4)ncnc3c2c1,2.6µM*,6%,18*,?,65*
Cc1ccc(S(=O)(=O)Nc2cc(=O)[nH]c(SCC(=O)Nc3cccc(C)c3)n2)cc1,1.9µM*,3%,-2,-1%,-9
O=C(c1ccc(COc2ccccc2Br)o1)N1N=C(C(F)F)CC1(O)C(F)F (centres undefined),-13%,4%,-2,-14%,14
COc1ccc(NC(=O)c2cc3c(-c4ccc(OC)c(OC)c4)nn(C)c3s2)cc1OC,.,5%,51*,-30%,100*
C(=N\Nc1nc(-c2ccccc2)cs1)/c1cccs1,-79%,-2%,68*,?,105*
CC(=O)C(Sc1nc(N(C)C)nc(N(C)C)n1)C(=O)Nc1ccccc1 (centres undefined),-14%,-1%,12,-4%,27
CC1(C#N)c2ccccc2C(Br)=CN1C(=O)c1ccccc1 (centres undefined),10µM*,.,.,?,.
CC(C)COc1ccc(C(=O)Nc2scc(-c3ccc(Cl)cc3Cl)c2C(N)=O)cc1,3.3µM*,1%,3,?,-13
COC(=O)c1ccc(NC(=O)c2ccc(C)cc2)o1,114%,-1%,22*,171%,48*
CC(C)(C)OC(=O)NCCCCc1cn(CC(=O)N2CCN(C(=O)OC(C)(C)C)CC2)nn1,2%,5%,10,9%,8
CC(=O)Nc1cccc(NS(=O)(=O)c2cc3c4c(c2)CCN4C(=O)CC3)c1,8%,.,.,17%,.
CC(CCc1ccccc1)NCc1cccc2ccccc12 (centres undefined),?,-9%,0,?,-3
CC(O)[C@@H]1NC(=O)[C@H](CCCN)NC(=O)[C@@H](Cc2c[nH]c3ccccc23)NC(=O)[C@H](Cc2ccc(O)cc2)NC(=O)[C@@H](NC(=O)[C@H](N)Cc2ccccc2)CSSC(C)(C)C(C(=O)N[C@H](C(N)=O)[C@@H](C)O)NC1=O (some centres undefined),.,.,-10,.,-4
CCOC(=O)c1sc(NCCNc2nc(C)c(C(=O)OCC)s2)nc1C,-22%,3%,-3,?,8
CC(=O)C[C@H](c1ccc([N+](=O)[O-])cc1)c1c(O)c2ccccc2oc1=O,-12%[12.8 µM],.,.,?,.
O=C(Nc1ccc2c(c1)OCCO2)C1CCN(S(=O)(=O)c2cccc3nsnc23)CC1,-26%,5%,-1,?,9
CCOC(=O)[C@H](CCc1ccccc1)N[C@@H](C)C(=O)N1CCC[C@H]1C(=O)O,-26%,-5%,-1,6µM*!,-18
N#C/C(=N\Nc1ccccc1)C(=N)N1CCOCC1,67%,-6%,30*,0%,41*
CC(=O)N1CCN(c2ccc(NC(=O)c3ccc4c(c3)OCCO4)cc2)CC1,.,5%,16,0%,20
COCCN1CC(C(=O)N2CCC(Oc3ccccc3OC)CC2)CCC1=O (centres undefined),-15%,5%,-2,9%,12
O=C(COc1ccc(Br)cc1)Nc1ccc([N+](=O)[O-])cn1,37%,5%,-3,4.1µM*,-10
O=C1c2ccccc2C(=O)N1CCCCON1C(=O)c2ccccc2C1=O,10%,2%,-3,7%,-2
COC(=O)C(C)n1cnc2c(nnn2-c2ccc(C)cc2)c1=O (centres undefined),4%,-7%,13*,37%,19*
CC(=C/c1ccccc1)/C=N/n1c(-c2ccncc2)n[nH]c1=S,-15%,0%,-2,?,-12
SMILES,Pf growth 48h,LmPK inhibitor,CHX counter,Pf growth 96h,Shiga toxin inh
C=C1[C@@H](C)C2[C@H](Cc3ccccc3)NC(=O)[C@]23OC(=O)CC[C@H](O)CCC[C@H](C)C/C=C/[C@H]3[C@@H]1O (some centres undefined),0.93µM*,-1%,-4,0.37µM*,-2
CC(C)([CH2][Sn]([CH2]C(C)(C)c1ccccc1)([CH2]C(C)(C)c1ccccc1)[O][Sn]([CH2]C(C)(C)c1ccccc1)([CH2]C(C)(C)c1ccccc1)[CH2]C(C)(C)c1ccccc1)c1ccccc1,.,.,-16,.,-20
COc1cccc(CN2CCN(C(=O)c3ccc(-c4ccccc4)cc3)CC2)c1OC,-23%,-4%,0,2.9µM*,-8
CCc1ccc(CNC(=O)C2CCCN(S(=O)(=O)N(CC)c3ccccc3)C2)cc1 (centres undefined),-8%,2%,-3,3%,-5
COc1ccc(CN2CCN(c3cccc(C)c3C)CC2)cc1OC,.,8%,1,.,-11
O=C(/C=C/c1ccc(OC2CSC2)cc1)c1ccc(Cl)cc1,13%,-1%,-6,28%,-3
Cn1c(Cn2c(=O)sc3ccccc32)nnc1SCC(=O)N1CCCc2ccccc21,?,1%,1,?,-2
O=c1c(S(=O)(=O)c2ccc(Cl)cc2)cn(Cc2ccccc2)c2ccc(F)cc12,?,3%,-4,12µM*,-10
COc1ccccc1NC(=O)CSc1nc(SC)ns1,50%,1%,7,6%,16
COc1ccc(-c2nc(CS(=O)CC(=O)NCc3ccc4c(c3)OCO4)c(C)o2)cc1 (centres undefined),.,-6%,-2,4.7µM*,20
CCOc1ccc(S(=O)(=O)N2CCN(C(=O)c3cc(C4CC4)nn3-c3ccccc3)CC2)cc1,4.7µM*,.,.,?,.
Cc1oc2c(c1C(=O)N1CCC(C)CC1)C(=O)c1ccccc1C2=O,0.23µM*,-2%,1,0.093µM*,16
O=C(NCC1CCCO1)C(c1ccc(F)cc1)N(C(=O)Cn1nnc(-c2ccc(F)cc2)n1)c1cccc(O)c1 (centres undefined),?,7%,-2,49%,-2
COc1ccc(S(=O)(=O)N(C)C)cc1NC(=O)CCNC(=O)c1ccco1,0%,-15%,-10,16%,-3
O=C(/C=C/c1ccco1)Nc1cccnc1,90%,?,21*,64%,47
Cc1cccc(C)c1OCCCCN1CCCCC1,13%,-5%,1,25%,-9
O=C(COC(=O)C1CC1)Nc1ccc(N=Nc2ccccc2)cc1,242%,2%,66*,355%,79*
Cc1ccc(CSCC(=O)N2CCCC2)cc1,21%,-3%,24*,?,87
CCCCCCc1ccc(N2C[C@H](Cc3ccccc3)[C@@H](CC(=O)NCc3ccc(OC)cc3)C2=O)cc1,-63%,2%,1,?,-6
